Reference: PubChem BioAssay (EPA / NIEHS)
Active and inactive are the calls of the source. Rule for the calls: active = hit-call score of the fitted dose curve at least 0.9, where 1 is the maximum; inactive = score below 0.9.

Key:
[1] = read-out: Vascular endothelial growth factor receptor 2 (Homo sapiens) (UniProt P35968); assay: BSK_4H_VEGFRII: BioMAP Diversity Plus: 4H Assay for Vascular endothelial growth factor receptor 2 (VEGFR2) Biomarker Activity (AID 2283031); conditions: primary human endothelial cells (HUVEC); actives raise or lower the signal;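 for AC50: cell-surface VEGFR2 protein level quantified by ELISA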
Summary of the method: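 Measured by ELISA after 24 h of compound treatment: VEGFR2 on primary human umbilical vein endothelial cells, fitted in both directions relative to DMSO. Parallel cultures received SRB staining (560 nm) for overt cytotoxicity.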

[2] = read-out: Human Leukocyte Antigen - DR isotype (HLADR), HLA-DRA (gene 3122); assay: BSK_BE3C_HLADR: BioMAP Diversity Plus: BE3C Assay for Human Leukocyte Antigen - DR isotype (HLADR) Biomarker Activity (AID 2283032); conditions: primary human bronchial epithelial cells; actives raise or lower the signal
Summary of the method: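 Signal came from an ELISA for HLA-DR in human bronchial epithelial primary cells harvested 24 h after treatment; gain- and loss-of-signal fitting used DMSO controls as reference.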

[3] = read-out: Vascular cell adhesion molecule 1 (VCAM1), VCAM1 (gene 7412); assay: BSK_4H_VCAM1: BioMAP Diversity Plus: 4H Assay for Vascular cell adhesion molecule 1 (VCAM1) Biomarker Activity (AID 2283033); conditions: primary human endothelial cells (HUVEC); actives raise or lower the signal
Summary of the method: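 Endpoint derived from bidirectional fitting against DMSO controls of VCAM-1 ELISA signal in umbilical vein endothelial cells sampled at 24 h following treatment.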

[4] = read-out: Interferon-gamma inducible Protein 10 (IP10), CXCL10 (gene 3627); assay: BSK_BE3C_IP10: BioMAP Diversity Plus: BE3C Assay for Interferon-gamma inducible Protein 10 (IP10) Biomarker Activity (AID 2283034); conditions: primary human bronchial epithelial cells; actives raise or lower the signal
Summary of the method: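 Using primary human bronchial epithelial cultures, the assay captures IP-10 by ELISA one day (24 h) after exposure. Parallel SRB staining of total protein flags overt cytotoxicity. Fits run bidirectionally relative to DMSO.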

[5] = read-out: Monokine induced gamma interferon (MIG), CXCL9 (gene 4283); assay: BSK_BE3C_MIG: BioMAP Diversity Plus: BE3C Assay for Monokine induced gamma interferon (MIG) Biomarker Activity (AID 2283035); conditions: primary human bronchial epithelial cells; actives raise or lower the signal
Summary of the method: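 ELISA read-out of MIG in human lung bronchial epithelial primary cultures, 24 h post-dosing. Bidirectional curve fit vs DMSO baseline.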

[6] = read-out: Transforming growth factor beta 1 (TGFb1), TGFB1 (gene 7040); assay: BSK_BE3C_TGFb1: BioMAP Diversity Plus: BE3C Assay for Transforming growth factor beta 1 (TGFb1) Biomarker Activity (AID 2283036); conditions: primary human bronchial epithelial cells; actives raise or lower the signal
Summary of the method: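 In this human primary bronchial epithelial system, an ELISA quantified TGF-b1 one day after dosing. Endpoint changes in either direction were fitted relative to DMSO.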

[7] = read-out: Plasminogen activator inhibitor-1 (PAI1), SERPINE1 (gene 5054); assay: BSK_BE3C_PAI1: BioMAP Diversity Plus: BE3C Assay for Plasminogen activator inhibitor-1 (PAI1) Biomarker Activity (AID 2283037); conditions: primary human bronchial epithelial cells; actives raise or lower the signal
Summary of the method: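 PAI-1 biomarker levels in treated human bronchial epithelial cells are determined by ELISA at 24 h. Both increases and decreases relative to DMSO are fitted.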

[8] = read-out: urokinase plasminogen activator (uPA), PLAU (gene 5328); assay: BSK_BE3C_uPA: BioMAP Diversity Plus: BE3C Assay for urokinase plasminogen activator (uPA) Biomarker Activity (AID 2283038); conditions: primary human bronchial epithelial cells; actives raise or lower the signal
Summary of the method: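 ELISA for uPA on human primary bronchial epithelial cultures 24 h post-treatment, gain or loss against DMSO. Parallel SRB staining (0.1% after 10% TCA fixation, 560 nm) assessed overt cytotoxicity.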

[9] = read-out: Urokinase-type plasminogen activator receptor (uPAR), PLAUR (gene 5329); assay: BSK_BE3C_uPAR: BioMAP Diversity Plus: BE3C Assay for Urokinase-type plasminogen activator receptor (uPAR) Biomarker Activity (AID 2283039); conditions: primary human bronchial epithelial cells; actives raise or lower the signal
Summary of the method: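 A uPAR ELISA serves as the readout, taken 24 h after treating primary human bronchial epithelial cells. Responses in either direction are fitted against DMSO, which defines baseline activity.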

[10] = read-out: Interleukin-6 (IL6), IL6 (gene 3569); assay: BSK_CASM3C_IL6: BioMAP Diversity Plus: CASM3C Assay for Interleukin-6 (IL6) Biomarker Activity for (AID 2283040); conditions: primary human coronary artery smooth muscle cells; actives raise or lower the signal
[11] = read-out: Tissue plasminogen activator (tPA), PLAT (gene 5327); assay: BSK_BE3C_tPA: BioMAP Diversity Plus: BE3C Assay for Tissue plasminogen activator (tPA) Biomarker Activity (AID 2283041); conditions: primary human bronchial epithelial cells; actives raise or lower the signal
Summary of the method: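 Bidirectional curve fitting relative to DMSO defined activity, with tPA detected by ELISA in chemically treated human bronchial epithelial primary cells at 24 hours.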

[12] = read-out: Interleukin-8 (IL8), CXCL8 (gene 3576); assay: BSK_CASM3C_IL8: BioMAP Diversity Plus: CASM3C Assay for Interleukin-8 (IL8) Biomarker Activity (AID 2283042); conditions: primary human coronary artery smooth muscle cells; actives raise or lower the signal;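 note: IL-8 protein level quantified by ELISA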
[13] = read-out: Human Leukocyte Antigen - DR isotype (HLADR), HLA-DRA (gene 3122); assay: BSK_CASM3C_HLADR: BioMAP Diversity Plus: CASM3C Assay for Human Leukocyte Antigen - DR isotype (HLADR) Biomarker Activity (AID 2283043); conditions: primary human coronary artery smooth muscle cells; actives raise or lower the signal;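 note: cell-surface HLA-DR protein level quantified by ELISA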
[14] = read-out: Macrophage colony-stimulating factor (MCSF), CSF1 (gene 1435); assay: BSK_CASM3C_MCSF: BioMAP Diversity Plus: CASM3C Assay for Macrophage colony-stimulating factor (MCSF) Biomarker Activity (AID 2283044); conditions: primary human coronary artery smooth muscle cells; actives raise or lower the signal;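 note: M-CSF protein amount quantified by ELISA after 24 h exposure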
[15] = read-out: Low-density lipoprotein receptor (LDLR), LDLR (gene 3949); assay: BSK_CASM3C_LDLR: BioMAP Diversity Plus: CASM3C Assay for Low-density lipoprotein receptor (LDLR) Biomarker Activity (AID 2283045); conditions: primary human coronary artery smooth muscle cells; actives raise or lower the signal;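 note: LDLR protein level on the cell surface quantified by ELISA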
[16] = read-out: Monocyte Chemoattractant Protein-1 (MCP1), CCL2 (gene 6347); assay: BSK_CASM3C_MCP1: BioMAP Diversity Plus: CASM3C Assay for Monocyte Chemoattractant Protein-1 (MCP1) Biomarker Activity (AID 2283046); conditions: primary human coronary artery smooth muscle cells; actives raise or lower the signal;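 note: MCP-1 level quantified by ELISA 24 h after dosing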
[17] = BSK_CASM3C_Proliferation: Cell Proliferation Assessment in the BioMAP Diversity Plus: CASM3C Assay (AID 2283047); conditions: primary human coronary artery smooth muscle cells;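 note: sulforhodamine B total protein stain as relative cell number at 560 nm; sub-confluent cells exposed 48 h before staining; fitted both ways against DMSO so gain or loss of cell number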
[18] = read-out: Monokine induced gamma interferon (MIG), CXCL9 (gene 4283); assay: BSK_CASM3C_MIG: BioMAP Diversity Plus: CASM3C Assay for Monokine induced gamma interferon (MIG) Biomarker Activity (AID 2283048); conditions: primary human coronary artery smooth muscle cells; actives raise or lower the signal;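 note: MIG protein level measured by ELISA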
[19] = read-out: serum amyloid A (SAA), SAA1 (gene 6288); assay: BSK_CASM3C_SAA: BioMAP Diversity Plus: CASM3C Assay for serum amyloid A (SAA) Biomarker Activity (AID 2283049); conditions: primary human coronary artery smooth muscle cells; actives raise or lower the signal;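 note: SAA protein level quantified by ELISA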
[20] = BSK_CASM3C_SRB: Viability Assessment in the BioMAP Diversity Plus: CASM3C Assay (AID 2283050); conditions: primary human coronary artery smooth muscle cells

Measured: AC50

c1ccc2ccccc2c1
inactive: [1] | [2] | [3] | [4] | [5] | [6] | [7] | [8] | [9] | [10] | [11] | [12] | [13] | [14] | [15] | [16] | [17] | [18] | [19] | [20]

Cc1cn([C@H]2C[C@H](N=[N+]=[N-])[C@@H](CO)O2)c(=O)[nH]c1=O
inactive: [1] | [2] | [3] | [4] | [5] | [6] | [7] | [8] | [9] | [10] | [11] | [12] | [13] | [14] | [15] | [16] | [17] | [18] | [19] | [20]

CO[C@H]1/C=C/O[C@@]2(C)Oc3c(C)c(O)c4c(O)c(c(/C=N/N5CCN(C)CC5)c(O)c4c3C2=O)NC(=O)/C(C)=C\C=C\[C@H](C)[C@H](O)[C@@H](C)[C@@H](O)[C@@H](C)[C@H](OC(C)=O)[C@@H]1C
active: [17] 4.51 µM
inactive: [1] | [2] | [3] | [4] | [5] | [6] | [7] | [8] | [9] | [10] | [11] | [12] | [13] | [14] | [15] | [16] | [18] | [19] | [20]

Oc1ccc2ccccc2c1
inactive: [1] | [2] | [3] | [5] | [6] | [7] | [8] | [9] | [11] | [12] | [13] | [14] | [15] | [16] | [17] | [18] | [19] | [20]
active: [4] 32.5 µM | [10] 20 µM

CC[C@@H]1C[C@H](N(Cc2cc(C(F)(F)F)cc(C(F)(F)F)c2)C(C)=O)c2cc(C(F)(F)F)ccc2N1C(=O)OC(C)C
active: [15] 1.22 µM | [17] 1.37 µM
inactive: [1] | [2] | [3] | [4] | [5] | [6] | [7] | [8] | [9] | [10] | [11] | [12] | [13] | [14] | [16] | [18] | [19] | [20]

CN(C)c1ccc(C(=C2C=CC(=[N+](C)C)C=C2)c2ccc(N(C)C)cc2)cc1
active: [1] 0.148 µM | [2] 1.28 µM | [3] 5.55 µM | [4] 5.52 µM | [5] 6.32 µM | [6] 0.73 µM | [7] 0.228 µM | [8] 1.97 µM | [9] 5.52 µM | [10] 6.61 µM | [12] 5.56 µM | [13] 7.11 µM | [14] 6.36 µM | [15] 5.4 µM | [16] 1.07 µM | [17] 2.06 µM | [18] 8.07 µM | [19] 0.822 µM | [20] 7.66 µM

CC1(C)NC(=O)N(c2ccc([N+](=O)[O-])c(C(F)(F)F)c2)C1=O
inactive: [1] | [2] | [3] | [4] | [5] | [6] | [7] | [8] | [9] | [10] | [11] | [12] | [13] | [15] | [16] | [18] | [19] | [20]
active: [14] 11.8 µM | [17] 11.8 µM

O=C(OCCCCCCOC(=O)c1ccccc1)c1ccccc1
inactive: [1] | [2] | [3] | [4] | [5] | [6] | [7] | [8] | [9] | [10] | [11] | [12] | [13] | [14] | [15] | [16] | [17] | [18] | [19] | [20]

Cc1c2ccccc2c(C)c2c1ccc1ccccc12
active: [3] 20 µM | [6] 6.06 µM | [7] 29 µM | [10] 20 µM | [13] 20 µM | [17] 12.6 µM | [20] 20 µM
inactive: [1] | [2] | [5] | [8] | [9] | [11] | [12] | [14] | [15] | [16] | [18] | [19]

CN(C)C(=O)C1(N2CCCCC2)CCN(CC[C@@]2(c3ccc(Cl)c(Cl)c3)CN(C(=O)c3ccccc3)CCO2)CC1
active: [2] 14.4 µM | [3] 30.8 µM | [4] 16.4 µM | [5] 31.2 µM | [6] 32.3 µM | [7] 24.4 µM | [8] 17.7 µM | [9] 12 µM | [10] 31.2 µM | [11] 17.3 µM | [12] 32.4 µM | [13] 18.1 µM | [14] 31.3 µM | [15] 4.45 µM | [16] 28.6 µM | [17] 15.7 µM | [18] 29.9 µM | [19] 33.3 µM | [20] 27.2 µM
inactive: [1]

O=c1c(-c2ccc(O)cc2)coc2cc(O)cc(O)c12
active: [3] 20 µM | [10] 11.1 µM | [11] 9.33 µM | [12] 20 µM | [13] 27.6 µM | [16] 28.6 µM | [17] 11.7 µM | [19] 20 µM
inactive: [1] | [2] | [4] | [5] | [6] | [7] | [8] | [9] | [14] | [15] | [18] | [20]
